Where “and” joins values, the source holds several entries; their conditions need not be identical. Identical values can stand only once. In all, about 5,500 compounds went through this assay and about 2,000 (36%) were called active. Inconclusive results (about 18%) are left out. Cut-off read from the data, not from the text of the source: active = normalized growth mostly below about 0.91 (no sharp cut-off); inconclusive = no clear call, values can overlap the other calls; inactive = mostly above about 0.92. This is one part of the list.
Assay: chemical genetic growth profiling, strain panel (AID 1159580);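 note: tested at 20 µM; growth read once vehicle control cultures reached saturation at 30 °C; 1 = growth at the plate median or of vehicle wells; lower values mean less growth of the strain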
Conditions: S. cerevisiae deletion strains, growth OD

Measured: normalized growth

C[C@@H]1CC[C@H]2[C@@H](C)C(=O)O[C@@H]3O[C@@]4(C)CC[C@@H]1[C@]32OO4
inactive: locus YAL013W, strain DEP1, active compounds read low 0.924 | locus YBR021W, strain FUR4, active compounds read low 0.948 | locus YBR229C, strain ROT2, active compounds read low 0.942 | locus YDL005C, strain med2, active compounds read low 0.967 | locus YDL040C, strain nat1, active compounds read low 0.949 | locus YDL074C, strain BRE1, active compounds read low 0.83 | locus YDL101C, strain DUN1, active compounds read low 0.913 | locus YDR001C, strain nth1, active compounds read low 0.932 | locus YDR195W, strain ref2 0.956 | locus YDR334W, strain swr1, active compounds read low 0.917 | locus YER110C, active compounds read low 0.932 | locus YER111C, strain swi4, active compounds read low 0.93 | locus YGL078C, strain dbp3, active compounds read low 0.939 | locus YGL167C, strain pmr1, active compounds read low 0.973 | locus YGL173C, strain kem1, active compounds read low 0.907 | locus YGL227W, strain vid30, active compounds read low 0.95 | locus YGR252W, strain gcn5, active compounds read low 0.854 | locus YHR094C, strain hxt1, active compounds read low 0.94 | locus YIL073C, strain SPO22, active compounds read low 0.741 | locus YJL154C, strain vps35, active compounds read low 0.928 | locus YJR043C, strain POL32, active compounds read low 0.867
active: locus YAL021C, strain ccr4, active compounds read low 0.741 | locus YAL026C, strain drs2, active compounds read low 0.824 | locus YAL030W, strain snc1, active compounds read low 0.89 | locus YBL061C, strain skt5, active compounds read low 0.903 | locus YBR009C, strain hhf1, active compounds read low 0.788 | locus YBR023C, strain chs3, active compounds read low 0.906 | locus YBR171W, strain sec66, active compounds read low 0.889 | locus YBR231C, strain swc5, active compounds read low 0.713 | locus YBR279W, strain paf1, active compounds read low 0.864 | locus YCL011C, strain gbp2, active compounds read low 0.869 | locus YCL016C, strain dcc1, active compounds read low 0.837 | locus YCL029C, strain bik1, active compounds read low 0.887 | locus YCL069W, strain vba3, active compounds read low 0.924 | locus YCR088W, strain abp1, active compounds read low 0.921 | locus YDL035C, strain GPR1, active compounds read low 0.825 | locus YDL134C, strain PPH21, active compounds read low 0.818 | locus YDL185W, strain tfp1, active compounds read low 0.875 | locus YDL192W, strain arf1, active compounds read low 0.867 | locus YDR069C, strain doa4, active compounds read low 0.872 | locus YDR101C, strain arx1, active compounds read low 0.887 | locus YDR137W, strain rgp1, active compounds read low 0.388 | locus YDR150W, strain NUM1, active compounds read low 0.899 | locus YDR159W, strain sac3, active compounds read low 0.595 | locus YDR162C, strain NBP2, active compounds read low 0.817 | locus YDR297W, strain sur2, active compounds read low 0.893 | locus YDR318W, strain mcm21, active compounds read low 0.841 | locus YDR335W, strain msn5, active compounds read low 0.853 | locus YDR388W, active compounds read low 0.868 | locus YDR392W, strain spt3, active compounds read low 0.374 | locus YDR502C, strain sam2, active compounds read low 0.815 | locus YEL003W, strain gim4, active compounds read low 0.808 | locus YEL037C, strain rad23, active compounds read low 0.915 | locus YEL061C, strain CIN8 (second series), active compounds read low 0.889 | locus YEL061C, strain CIN8, active compounds read low 0.891 | locus YER015W, strain faa2, active compounds read low 0.761 | locus YER016W, strain bim1, active compounds read low 0.904 | locus YER155C, strain BEM2 (second series), active compounds read low 0.655 | locus YER155C, strain BEM2, active compounds read low 0.922 | locus YER167W, strain BCK2, active compounds read low 0.784 | locus YFR010W, strain ubp6, active compounds read low 0.841 | locus YGL086W, strain mad1, active compounds read low 0.827 | locus YGL240W, strain doc1, active compounds read low 0.757 | locus YGL248W, strain PDE1, active compounds read low 0.818 | locus YGL253W, strain hxk2, active compounds read low 0.707 | locus YGR078C, strain PAC10, active compounds read low 0.789 | locus YGR135W, strain pre9, active compounds read low 0.858 | locus YHR013C, strain ard1, active compounds read low 0.781 | locus YHR027C, strain rpn1, active compounds read low 0.781 | locus YHR030C, strain SLT2, active compounds read low 0.837 and 0.62 | locus YHR079C, strain IRE1 (second series), active compounds read low 0.89 | locus YHR079C, strain IRE1, active compounds read low 0.654 | locus YHR129C, strain ARP1, active compounds read low 0.89 | locus YHR142W, strain chs7, active compounds read low 0.856 | locus YHR200W, strain rpn10, active compounds read low 0.851 | locus YIL066C, strain RNR3, active compounds read low 0.805 | locus YIL125W, strain kgd1, active compounds read low 0.893 | locus YIR030C, strain dcg1, active compounds read low 0.918 | locus YJL092W, strain hpr5, active compounds read low 0.859 | locus YJL095W, strain BCK1 (second series), active compounds read low 0.798 | locus YJL095W, strain BCK1, active compounds read low 0.625 and 0.71 | locus YJL115W, strain asf1, active compounds read low 0.861 | locus YJL129C, strain trk1, active compounds read low 0.703 | locus YJL134W, strain LCB3, active compounds read low 0.927 | locus YJL164C, strain tpk1, active compounds read low 0.871 | locus YJL166W, strain qcr8, active compounds read low 0.813 | locus YJL168C, strain set2, active compounds read low 0.915 | locus YJL187C, strain SWE1 (second series), active compounds read low 0.843 | locus YJR066W, strain TOR1, active compounds read low 0.738 | locus YJR075W, strain HOC1, active compounds read low 0.79
